Measured values published in PubChem BioAssay AID1159580 (chemical genetic matrix, 2015).
Values joined by “and” are separate entries in the source; they are usually repeats but may differ in a detail not shown here. Equal values may be shown once. About 2,000 (36%) of roughly 5,500 compounds were called active. Roughly 18% stayed inconclusive and do not appear here. Cut-off read from the data, not from the text of the source: active = normalized growth mostly below about 0.91 (no sharp cut-off); inconclusive = no clear call, values can overlap the other calls; inactive = mostly above about 0.92. The list shows a part of the results.

Assay: chemical genetic growth profiling, strain panel (AID 1159580);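 note: tested at 20 µM; growth read once vehicle control cultures reached saturation at 30 °C; 1 = growth at the plate median or of vehicle wells; lower values mean less growth of the strain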
Details: S. cerevisiae deletion strains, growth OD

Measured: normalized growth

O=C(O)CCC1NCC2CC1CN1CCCCC21 (configuration not stated)
inactive: locus YAL013W, strain DEP1, stronger effect = lower value 1 | locus YAL021C, strain ccr4, stronger effect = lower value 0.97 | locus YAL026C, strain drs2, stronger effect = lower value 0.974 | locus YAL030W, strain snc1, stronger effect = lower value 0.969 | locus YBL061C, strain skt5, stronger effect = lower value 0.975 | locus YBR009C, strain hhf1, stronger effect = lower value 0.989 | locus YBR021W, strain FUR4, stronger effect = lower value 1.01 | locus YBR023C, strain chs3, stronger effect = lower value 0.983 | locus YBR171W, strain sec66, stronger effect = lower value 0.999 | locus YBR229C, strain ROT2, stronger effect = lower value 1.01 | locus YBR231C, strain swc5, stronger effect = lower value 0.986 | locus YBR279W, strain paf1, stronger effect = lower value 0.977 | locus YCL011C, strain gbp2, stronger effect = lower value 0.975 | locus YCL016C, strain dcc1, stronger effect = lower value 0.98 | locus YCL029C, strain bik1, stronger effect = lower value 0.997 | locus YCL061C, strain MRC1, stronger effect = lower value 0.989 | locus YCL069W, strain vba3, stronger effect = lower value 0.985 | locus YCR088W, strain abp1, stronger effect = lower value 0.982 | locus YDL005C, strain med2, stronger effect = lower value 0.969 | locus YDL035C, strain GPR1, stronger effect = lower value 1.02 | locus YDL040C, strain nat1, stronger effect = lower value 0.982 | locus YDL074C, strain BRE1, stronger effect = lower value 0.999 | locus YDL101C, strain DUN1, stronger effect = lower value 1 | locus YDL134C, strain PPH21, stronger effect = lower value 1 | locus YDL185W, strain tfp1, stronger effect = lower value 0.997 | locus YDL192W, strain arf1, stronger effect = lower value 0.998 | locus YDR001C, strain nth1, stronger effect = lower value 0.967 | locus YDR069C, strain doa4, stronger effect = lower value 0.987 | locus YDR101C, strain arx1, stronger effect = lower value 0.999 | locus YDR137W, strain rgp1, stronger effect = lower value 0.975 | locus YDR150W, strain NUM1, stronger effect = lower value 0.998 | locus YDR159W, strain sac3, stronger effect = lower value 0.978 | locus YDR162C, strain NBP2, stronger effect = lower value 1 | locus YDR195W, strain ref2 0.975 | locus YDR297W, strain sur2, stronger effect = lower value 0.974 | locus YDR318W, strain mcm21, stronger effect = lower value 1.02 | locus YDR334W, strain swr1, stronger effect = lower value 0.931 | locus YDR335W, strain msn5, stronger effect = lower value 0.969 | locus YDR388W, stronger effect = lower value 0.994 | locus YDR392W, strain spt3, stronger effect = lower value 0.914 | locus YDR502C, strain sam2, stronger effect = lower value 0.988 | locus YEL003W, strain gim4, stronger effect = lower value 0.967 | locus YEL037C, strain rad23, stronger effect = lower value 0.999 | locus YEL061C, strain CIN8 (second series), stronger effect = lower value 0.97 | locus YEL061C, strain CIN8, stronger effect = lower value 1.02 | locus YER015W, strain faa2, stronger effect = lower value 0.966 | locus YER016W, strain bim1, stronger effect = lower value 0.973 | locus YER110C, stronger effect = lower value 0.999 | locus YER111C, strain swi4, stronger effect = lower value 0.98 | locus YER155C, strain BEM2 (second series), stronger effect = lower value 0.999 | locus YER155C, strain BEM2, stronger effect = lower value 1 | locus YER167W, strain BCK2, stronger effect = lower value 1 | locus YFR010W, strain ubp6, stronger effect = lower value 0.974 | locus YGL078C, strain dbp3, stronger effect = lower value 0.982 | locus YGL086W, strain mad1, stronger effect = lower value 1.02 | locus YGL167C, strain pmr1, stronger effect = lower value 0.965 | locus YGL173C, strain kem1, stronger effect = lower value 0.963 | locus YGL227W, strain vid30, stronger effect = lower value 0.986 | locus YGL240W, strain doc1, stronger effect = lower value 0.985 | locus YGL248W, strain PDE1, stronger effect = lower value 1 | locus YGL253W, strain hxk2, stronger effect = lower value 0.978 | locus YGR078C, strain PAC10, stronger effect = lower value 1 | locus YGR135W, strain pre9, stronger effect = lower value 0.98 | locus YGR229C, strain SMI1, stronger effect = lower value 0.983 | locus YGR252W, strain gcn5, stronger effect = lower value 1.06 | locus YHR013C, strain ard1, stronger effect = lower value 0.95 | locus YHR027C, strain rpn1, stronger effect = lower value 0.953 | locus YHR030C, strain SLT2, stronger effect = lower value 1.01 and 1.03 | locus YHR079C, strain IRE1 (second series), stronger effect = lower value 1 | locus YHR079C, strain IRE1, stronger effect = lower value 1.01 | locus YHR094C, strain hxt1, stronger effect = lower value 0.999 | locus YHR129C, strain ARP1, stronger effect = lower value 1.01 | locus YHR142W, strain chs7, stronger effect = lower value 0.938 | locus YHR200W, strain rpn10, stronger effect = lower value 1 | locus YIL066C, strain RNR3, stronger effect = lower value 1.02 | locus YIL073C, strain SPO22, stronger effect = lower value 1.03 | locus YIL125W, strain kgd1, stronger effect = lower value 0.993 | locus YIR030C, strain dcg1, stronger effect = lower value 0.986 | locus YJL092W, strain hpr5, stronger effect = lower value 0.979 | locus YJL095W, strain BCK1 (second series), stronger effect = lower value 0.976 | locus YJL095W, strain BCK1, stronger effect = lower value 1 | locus YJL115W, strain asf1, stronger effect = lower value 0.958 | locus YJL129C, strain trk1, stronger effect = lower value 0.952 | locus YJL134W, strain LCB3, stronger effect = lower value 0.999 | locus YJL154C, strain vps35, stronger effect = lower value 0.967 | locus YJL164C, strain tpk1, stronger effect = lower value 0.976 | locus YJL166W, strain qcr8, stronger effect = lower value 0.975 | locus YJL168C, strain set2, stronger effect = lower value 0.995 | locus YJL187C, strain SWE1 (second series), stronger effect = lower value 1.01 | locus YJL187C, strain SWE1, stronger effect = lower value 0.974 | locus YJR043C, strain POL32, stronger effect = lower value 1.03 | locus YJR066W, strain TOR1, stronger effect = lower value 0.98
